Each compound was assayed on TGFBR1. Conditions: concentration: 1 μM, replicates: in singlicate; n = 1.
For `O=C(Nc1n[nH]c2cc(-c3cccc(F)c3F)ccc12)C1CC1` [SB-733894], the “%Inh” value was 1%.
In the case of `CN1C(=O)C(Nc2ccc(Cl)c(C(=O)O)c2)=C(c2ccc(Cl)cc2)C1=O` [SB-404290], the “%Inh” value is reported as 0%.
`Cn1cncc1-c1ccc2ncnc(Nc3ccc(OCc4ccccc4)cc3)c2c1` [GW320571] was tested, and the “%Inh” value was 5%.
`Cn1ccc2ncnc(Oc3cccc(C(=O)Nc4ccccc4)c3)c21` was tested, and the “%Inh” value was 8%.
For `Fc1cc(Cl)ccc1Nc1ccnc2cc(I)ccc12` [GW551191], the “%Inh” value was 17%.
`COc1cc2ncnc(Nc3ccc4nc(-c5ccccc5)[nH]c4c3)c2cc1OC.Cl` [GW282450] was tested, and the “%Inh” value was 0%.
For `COc1ccc(CNC(=O)NC2CCN(c3ccnc(Nc4cc(OC)c(OC)c(OC)c4)n3)C2)cc1` (centres unmarked) [GSK1379748], the “%Inh” value was 0%.

The compounds below were run on TGFBR2. Conditions: concentration: 1 μM, replicates: in singlicate; n = 1.
For `O=C(Nc1n[nH]c2nc(-c3nccs3)c(Br)cc12)C1CCCC1` [SB-742609], the “%Inh” value was 0%.
In the case of `CC1=C(C(=O)Nc2cc3cn[nH]c3cc2F)C(c2ccc(C(F)(F)F)cc2)CC(=O)N1` (centres unmarked) [GSK429286], the “%Inh” value is reported as 0%.
For `CSc1nn2c(=O)cc(N3CCOCC3)nc2n1Cc1cccc(C(F)(F)F)c1C` [GSK2363608], the “%Inh” value was 0%.
For `Cl.O=C(Nc1cccc(-c2nn3ncccc3c2-c2ccnc(Nc3cccnc3)n2)c1)c1c(F)cccc1F` [GSK312879], the “%Inh” value was 0%.
With `Cc1ccc(NC(=O)Nc2cccc(Cl)c2)cc1-c1ccc(C(=O)Nc2ccncc2)cc1` [GSK1398468] the “%Inh” value was 0%.
In the case of `CC(=O)Nc1nc2cnc(Nc3cc(NC(=O)c4cccc(CCC#N)c4)ccc3C)nc2s1`, the “%Inh” value is reported as 0%.
`COc1cccc(NC(=O)NC2CCN(c3ccnc(Nc4ccc(F)cc4)n3)C2)c1` (centres unmarked) [GSK1379721] was tested, and the “%Inh” value was 0%.
With `CS(=O)(=O)c1ccc(-c2nc3n(c2-c2ccncc2)CCC3)cc1` [SKF-105942] the “%Inh” value was 0%.
For `CCCc1ccc(S(=O)(=O)NC2CCN(c3ccnc(Nc4ccc(F)cc4)n3)C2)cc1` (centres unmarked) [GSK1379715], the “%Inh” value was 0%.
`O=S(=O)(c1ccc(-c2ccnc3[nH]ccc23)cc1)N1CCCC1` [GSK846226] was tested, and the “%Inh” value was 0%.
For `Cc1ccc(NC(=O)Nc2cc(C(C)(C)C)nn2-c2ccccc2)cc1` [GSK1014915], the “%Inh” value was 1%.
With `CN(C)CCN(C)C(=O)c1cc(-c2ccncc2)c(-c2ccc(Cl)c(O)c2)o1.Cl.Cl` [SB-710397] the “%Inh” value was 72%.
With `O=C(O)COc1ncnc2cc(-c3ccc4[nH]ncc4c3)sc12` the “%Inh” value was 18%.
In the case of `Cc1cccc(-c2nc(C)cc(Nc3ccncc3)n2)n1` [GSK257997], the “%Inh” value is reported as 4%.
For `O=C(Nc1n[nH]c2nc(-c3nccs3)c(Br)cc12)C1CC1` [SB-742251], the “%Inh” value was 0%.
For `Nc1nc(-c2nccs2)c(-c2ccnc3ccccc23)s1` [GW693542], the “%Inh” value was 55%.
In the case of `CC(C)(C)c1ccc(C(=O)Nc2cn3cc(-c4cccnc4)ccc3n2)cc1`, the “%Inh” value is reported as 7%.
With `Cn1ccc2ncnc(Oc3ccc(NC(=O)Nc4ccccc4)cc3)c21` the “%Inh” value was 0%.
`Cl.c1ccc(-c2n[nH]cc2-c2ccnc(-c3ccc(CN4CCOCC4)cc3)c2)nc1` [GW776245] was tested, and the “%Inh” value was 87%.
With `COc1cc2ncn(-c3cc(OCC4CCCO4)c(C(N)=O)s3)c2cc1OC` (centres unmarked) [GSK204607] the “%Inh” value was 0%.
With `COc1ccc(C2=C(Nc3cccc(C(=O)O)c3)C(=O)NC2=O)cc1` [SB-390765] the “%Inh” value was 0%.
`Fc1cc(Cl)ccc1Nc1ccnc2cc(-c3ccc(CN4CCCCC4)o3)ccc12` [GW560116] was tested, and the “%Inh” value was 0%.
`O=c1cc(N2CCOCC2)nc2n(Cc3cccc(Cl)c3Cl)ccn12` [GSK2286295] was tested, and the “%Inh” value was 0%.
`O=C(Nc1ccccc1)Nc1cccc(Oc2ccc3nccn3n2)c1` was tested, and the “%Inh” value was 9%.
In the case of `Nc1ncnc2[nH]c(-c3ccccc3)nc12` [AH5015], the “%Inh” value is reported as 9%.
For `Cc1cccc(-c2nc(-c3ccc(S(C)(=O)=O)cc3)sc2-c2ccnc(NCCc3ccccc3)c2)c1`, the “%Inh” value was 0%.
In the case of `O=C(Nc1n[nH]c2cc(-c3cccc(F)c3F)ccc12)C1CC1` [SB-733894], the “%Inh” value is reported as 14%.
For `CN1C(=O)C(Nc2ccc(Cl)c(C(=O)O)c2)=C(c2ccc(Cl)cc2)C1=O` [SB-404290], the “%Inh” value was 0%.
`Cn1cncc1-c1ccc2ncnc(Nc3ccc(OCc4ccccc4)cc3)c2c1` [GW320571] was tested, and the “%Inh” value was 29%.
In the case of `Cn1ccc2ncnc(Oc3cccc(C(=O)Nc4ccccc4)c3)c21`, the “%Inh” value is reported as 0%.
For `Fc1cc(Cl)ccc1Nc1ccnc2cc(I)ccc12` [GW551191], the “%Inh” value was 50%.
`COc1cc2ncnc(Nc3ccc4nc(-c5ccccc5)[nH]c4c3)c2cc1OC.Cl` [GW282450] was tested, and the “%Inh” value was 0%.
For `COc1cccc(-c2cc(-c3c[nH]nc3-c3ccccn3)ccn2)c1` [GW680338], the “%Inh” value was 32%.
With `COc1ccc(CNC(=O)NC2CCN(c3ccnc(Nc4cc(OC)c(OC)c(OC)c4)n3)C2)cc1` (centres unmarked) [GSK1379748] the “%Inh” value was 0%.

From paper PMC5540273 (PLoS ONE, 2017)
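Also: KINOMEscan kinase panel screen.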
